# In the library only some 4.4% were active in any assay of this set; here they are far more common.
# tim10-1 inh: growth inhibitors of tim10-1 mutant yeast; S. cerevisiae tim10-1 ts strain growth, BacTiter-Glo, 24 h; inhibition, % at 20 µM; 330,000 compounds, 2.2% hits;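 active means inhibition of at least 40%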;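 further: mutant grown at 25 °C; 0% = DMSO wells with yeast and 100% = wells holding no yeast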
# SKKanGAS inh: blocks kanamycin growth of S. pyogenes SKKanGAS strain; BacTiter-Glo, 6 h; AID 1662; 300,000 compounds, 1.3% hits; inhibition, % at 7.5 µM;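 active means mean replicate score, as percent of positive control median, at least 50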;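 further: strain carries kanamycin resistance gene driven by streptokinase promoter and grows in 40 µg/ml kanamycin; loss of luminescence reflects streptokinase promoter inhibition or plain growth inhibition; 0% = median of DMSO wells and 100% = positive control at its reference dose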
# TIM10 inh: inhibits growth of TIM10 yeast strain | inhibition, % at 10 µM | S. cerevisiae TIM10 strain growth, BacTiter-Glo luminescence, 24 h | 330,000 compounds, 1.4% hits;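 active means inhibition of 40% or more at the single tested concentration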;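 further: wild-type TIM10 isogenic control strain grown at permissive 25 °C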
# tim23-1 inh: growth inhibitors of tim23-1 mutant yeast. S. cerevisiae tim23-1 growth, BacTiter-Glo luminescence, 24 h. AID 463212. 330,000 compounds, 1.3% hits. inhibition, % at 20 µM;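 active means growth inhibition of the mutant yeast at or above 50%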;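 further: temperature-sensitive mutant grown at 25 °C; plate controls were DMSO-treated mutant yeast for no effect and medium wells lacking yeast for full effect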
# PfHsp90 yeast 2: growth inhibition of yeast expressing Plasmodium Hsp90; S. cerevisiae expressing PfHsp90, BacTiter-Glo ATP, 48 h; yeast lacking PDR1 and PDR3 efflux regulators; inhibition, % at 9.4 µM; 310,000 compounds, 0.32% hits; AID 504621;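 active means every replicate shows inhibition above about 80%, whatever the replicate mean, limit read from the data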;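 further: 0% = DMSO neutral controls and 100% = 20 µM radicicol positive controls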
# * = called active by the depositor; i = inactive; x = no result given.
SMILES,tim10-1 inh,SKKanGAS inh,TIM10 inh,tim23-1 inh,PfHsp90 yeast 2
O=C(NC(=S)N1CCN(C(c2ccccc2)c2ccccc2)CC1)c1ccc(S(=O)(=O)N2CCOCC2)cc1,16.9,66.4*,24.0,-9.8,-17.0
C[C@H](CO)N1C[C@H](C)[C@@H](CN(C)Cc2ccc(Cl)c(Cl)c2)Oc2c(NS(=O)(=O)c3cccs3)cccc2C1=O,0.6,x,-1.5,7.9,17.8
COc1ccc(CN(C2CCCC2)S(=O)(=O)c2ccc(-n3cnnn3)cc2)cc1OC,28.0,2.5,-13.4,-4.3,11.5
Cc1noc(C)c1NC(=O)N(C)C[C@H]1Oc2c(NC(=O)Nc3ccc4c(c3)OCO4)cccc2C(=O)N([C@H](C)CO)C[C@@H]1C,-3.3,x,-3.9,-4.9,2.2
O=[N+]([O-])c1cc(Cl)cc(/C=N/NC(=S)Nc2ccc(S(=O)(=O)N3CCOCC3)cc2)c1O,26.2,93.8*,6.2,17.0,22.4
CC[C@@H](C)[C@H](CN[C@H](CNC)C(C)C)NC[C@@H](C)c1ccc(CC(C)C)cc1,14.5,63.5*,14.2,2.3,9.5
Cc1ccnc2nc(C(=O)OCC(=O)N(Cc3ccccc3)C(C)C)nn12,-11.8,x,3.9,-0.9,-19.9
O=C(N/N=C/c1c(O)n(-c2ccccc2Cl)c(=O)c2ccccc12)c1cccnc1,x,71.4*,x,x,-14.5
COc1cc(-c2nc(-c3ccc4c(c3)-c3ccccc3S4(=O)=O)c(-c3ccccc3)[nH]2)cc(OC)c1O,30.9,66.1*,-3.0,27.4,x
COc1ccc(O)c(CNn2c(-c3ccc(Br)cc3)nc3ccccc3c2=O)c1,35.2,-4.8,28.0,30.7,-4.1
Cc1nc2c(C(=O)NCCC(C)C)c[nH]n2c(=O)c1Cc1ccccc1F,23.1,92.5*,19.7,19.6,-10.9
O=C(Nc1nnc(C2=COCCO2)o1)c1cccc(C(F)(F)F)c1,27.7,56.2*,15.1,17.3,-11.9
Nc1nc(-c2ccccn2)nc(N)c1Cc1ccccc1F,-41.2,79.5*,-41.1,-16.4,-5.0
CC1CC(C)CN(C(=O)COC(=O)c2ccc([N+](=O)[O-])o2)C1 (centres undefined),20.9,x,24.6,22.0,-33.7
O=C(CCSc1nnc(-c2ccncc2)o1)Nc1ccc(Cl)cc1,-22.7,-1.6,-59.7,i,96.4*
Nc1sc(-c2ccccc2)cc1C(=O)N/N=C/c1ccc(Cl)cc1,33.2,95.1*,3.3,-4.8,-0.8
Cc1ccc(N=CC2=C(O)CC(c3ccccc3Cl)CC2=O)cc1 (centres undefined),32.9,2.3,23.6,20.8,x
O=C(Nc1ccc(-c2csc(Nc3ccccc3)n2)cc1)c1cccc(C(F)(F)F)c1,22.3,64.6*,21.0,28.1,-19.6
CC(C)c1cccc(OCCN2CCCC2)c1,-16.6,1.0,-18.4,-8.5,-18.2
Cc1nnc(SCc2nc3ccccc3[nH]2)s1,-5.8,-0.3,-2.2,-7.9,1.1
COc1ccccc1OC(=O)c1cc2ccccc2oc1=O,8.1,4.8,-3.6,26.1,-4.6
CC(=NNC(=S)N1CCN(c2ccccn2)CC1)c1nccs1,x,x,x,x,142.4*
O=C(NC1CCCCC1)c1sc(=S)n2c1[nH]c(=O)c1ccccc12,38.6,60.0*,31.6,18.6,x
O=C(Nc1c2c(nn1-c1ccccc1)CS(=O)(=O)C2)c1cc2ccccc2o1,23.9,-2.7,5.0,27.4,5.0
COc1ccc(N(CCCN2C(=O)c3cccc4cccc(c34)C2=O)C(=O)c2ccncc2)cc1,24.5,1.7,15.3,29.8,-11.6
SMILES,tim10-1 inh,SKKanGAS inh,TIM10 inh,tim23-1 inh,PfHsp90 yeast 2
Cc1ccc(C(=O)OCC(=O)NCCc2ccccc2)cc1C,10.3,x,-4.1,24.1,4.0
CCN1CCN(CCCNC(=O)c2cc3cc4ccc(OC)cc4nc3o2)CC1,15.9,4.2,11.1,39.0,-32.7
CCC(C)c1ccc(NC(=O)NCc2cccnc2)cc1 (centres undefined),35.7,13.5,21.4,24.3,x
CC1C(=O)C(C)C(c2cc(Cl)ccc2O)NC1c1cc(Cl)ccc1O (centres undefined),27.5,74.1*,-4.7,36.5,12.9
CCc1ccc(-c2nnn(CC(=O)N(C3CCCC3)C3CCS(=O)(=O)C3)n2)cc1 (centres undefined),13.6,x,1.2,15.8,-4.2
COc1ccc(S(=O)(=O)N2CCOC2CNC(=O)C(=O)NCc2ccccc2Cl)cc1 (centres undefined),2.0,52.0*,9.5,15.0,-6.4
COc1ccc(Nc2nc(NN)nc(Nc3ccc(OC)cc3)n2)cc1,33.3,49.9*,39.1,45.4,-5.5
CN(Cc1ccc(OC(F)F)cc1)Cc1nc2c(Br)cc(Br)cc2c(=O)[nH]1,18.8,61.6*,33.8,10.0,-4.5
CCCOCc1ccc(O)c2ncccc12,5.6,82.1*,6.8,20.1,-7.8
CN(C)c1oc(-c2ccccc2Cl)nc1P(=O)(c1ccccc1)c1ccccc1,10.6,3.6,28.2,30.0,-39.9
O=C(NC(=S)Nc1ccc(-c2nc3ncccc3o2)cc1)c1ccccc1F,1.2,51.9*,-3.5,-2.3,1.3
COC(=O)c1cccc(NC(=S)Nc2ccccc2Cl)c1,-5.3,6.8,-9.0,-2.4,6.2
CCCCN(C(=O)CSc1nnc(-c2ccco2)o1)c1c(N)n(Cc2ccccc2)c(=O)[nH]c1=O,6.0,-10.2,0.7,12.2,9.8
O=C(O)c1ccc2c3c(ncnc13)-c1ccccc1C2=O,-3.8,59.0*,21.5,19.9,x
COc1ccc(C2CC(=O)c3cnc(N4CCN(Cc5ccccc5)CC4)nc3C2)cc1 (centres undefined),33.3,56.0*,20.1,19.8,-11.6
O=C(CN1CCN(Cc2ccccc2Cl)C1=O)NCCCN1CCOCC1,-11.2,2.3,-12.8,6.2,1.4
COc1ccc(S(=O)(=O)N2CCN(C(=O)C3CC3)CC2)cc1Br,5.9,x,5.1,11.3,7.4
O=C(NCc1ccccn1)Nc1cc(Cl)cc(Cl)c1,21.7,76.9*,-1.5,15.5,12.6
Cc1ccc2c(C)c(C(=O)Nc3cccnc3)oc2c1C,x,x,x,x,-15.8
O=[N+]([O-])c1ccc(/C=N/NC(=S)Nc2ccc(Cl)cc2Cl)s1,16.4,76.7*,7.4,44.0,-27.9
Cc1ccc(NC(=O)CSc2nnc(C3CC3)n2C)cc1S(=O)(=O)N1CCCCC1,-3.7,x,8.3,-13.3,-20.3
Cc1csc(NC(=O)c2ccc3ccccc3n2)n1,16.0,59.8*,26.3,7.6,-25.6
CC(C)c1ccc(O)c(NC(=S)NC(=O)c2ccc3c(c2)OCO3)c1,36.5,60.3*,27.7,20.3,-60.0
CCOC(=O)C1CCN(C2=C(NS(=O)(=O)c3ccc(Cl)cc3)C(=O)c3ccccc3C2=O)CC1,18.6,51.9*,6.9,36.6,1.1
O=[N+]([O-])c1ccc(Nc2nc(NCCO)nc(N3CCCC3)n2)cc1,36.8,97.5*,6.3,7.5,8.0
CCOc1cc(/C=C2/NC(=S)NC2=O)ccc1OCc1ccc([N+](=O)[O-])cc1,7.2,74.4*,-4.6,-5.9,x
